Screening results: PubChem BioAssay, National Center for Advancing Translational Sciences (NCATS)
Only some compounds are listed: those with a hit (about 2.4% of all), similar ones and a draw of the others.
WRN inhibitor: qHTS for Inhibitors of WRN Helicase. 0.46% of 360,000 active. Bifunctional 3'-5' exonuclease/ATP-dependent helicase WRN (Homo sapiens), Q14191. AID 651768, 2012. WRN helicase unwinding, fluorescent forked duplex, kinetic. Potency, µM (top dose mostly 114 µM), hits mostly inhibitors; further: nearly all actives have a fitted effect of over 55% in size
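Screening of the MLSMR collection measured strand separation of a quenched forked DNA duplex (100 nM) by 20 nM WRN with 2 mM ATP, all final. Compounds were preincubated with enzyme 15 min at room temperature.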
Pol kappa inh-1: qHTS for Inhibitors of Polymerase Kappa; DNA polymerase kappa (Homo sapiens), Q9UBT6; purified Pol kappa, fluorescent DNA synthesis assay, 10 min; 0.53% of 400,000 active; Potency, µM (titrated, usually from 107 µM), most hits filed as inhibitors
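Activity was followed as the change in fluorescence between reads at 0 and 10 min after starting the reaction with 50 nM substrate. Beforehand, 10 nM polymerase had been preincubated with compound for 15 min at room temperature.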
Pol eta inh-1: qHTS for Inhibitors of Polymerase Eta. Potency, µM (titrated, usually from 114 µM), actives largely listed as inhibitors. DNA polymerase eta (Homo sapiens), Q9Y253. 1.2% of 390,000 active. recombinant Pol eta, fluorescent DNA replication assay
Target sequence (Q9Y253 whole entry, looked up): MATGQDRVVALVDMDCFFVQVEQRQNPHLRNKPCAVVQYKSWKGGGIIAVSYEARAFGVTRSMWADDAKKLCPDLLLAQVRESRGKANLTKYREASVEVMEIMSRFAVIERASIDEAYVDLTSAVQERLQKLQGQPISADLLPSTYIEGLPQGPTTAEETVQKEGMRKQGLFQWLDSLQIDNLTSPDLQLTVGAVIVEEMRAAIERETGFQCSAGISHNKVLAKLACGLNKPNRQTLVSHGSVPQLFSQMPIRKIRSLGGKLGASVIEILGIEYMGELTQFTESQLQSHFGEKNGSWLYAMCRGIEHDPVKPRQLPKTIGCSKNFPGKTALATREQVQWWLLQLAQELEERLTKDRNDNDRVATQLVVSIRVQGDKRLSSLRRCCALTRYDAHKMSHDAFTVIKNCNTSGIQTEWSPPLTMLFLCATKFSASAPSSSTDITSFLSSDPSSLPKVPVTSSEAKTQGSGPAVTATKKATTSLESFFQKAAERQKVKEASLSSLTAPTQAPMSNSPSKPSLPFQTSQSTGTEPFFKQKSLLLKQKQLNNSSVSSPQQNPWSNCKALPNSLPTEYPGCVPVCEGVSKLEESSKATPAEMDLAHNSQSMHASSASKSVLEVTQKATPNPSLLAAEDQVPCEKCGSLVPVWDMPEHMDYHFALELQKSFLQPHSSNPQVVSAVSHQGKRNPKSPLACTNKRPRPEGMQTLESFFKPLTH
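Pol eta at 10 nM preincubated with compounds 15 min at room temperature; reaction started with fluorescent substrate (50 nM final) and read kinetically at 0 and 10 min.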
FEN1 inhibitor: qHTS Assay for the Inhibitors of Human Flap endonuclease 1 (FEN1); Recombinant FEN1 flap cleavage, fluorescence, 15 min; Potency, µM (doses to about 114 µM), hits mostly inhibitors; 0.35% of 390,000 active; further: nearly all actives have a fitted effect of over 65% in size
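FEN1 at 10 nM, compound pretreatment for 15 min (room temperature), 50 nM final substrate to initiate; endpoint reads at 0 and 15 min; DMSO-only plates used as vehicle background.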
Pol beta inh: qHTS Assay for Inhibitors of DNA Polymerase Beta. Potency, µM (highest dose often 114 µM), usual class: inhibitors. P06746. Pol beta primer extension/strand displacement, fluorescence kinetic. 1.3% of 340,000 active
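Homogeneous kinetic assay of primer extension and strand displacement by 10 nM Pol beta, preincubated 15 min at room temperature with compound before 50 nM substrate (final) was added. Read at 0 and 10 min; four-parameter Hill fit.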
POLI inh: qHTS for Inhibitors of Polymerase Iota; DNA polymerase iota (Homo sapiens), Q9UNA4; Pol iota fluorescent replication assay, 10 min; Potency, µM (highest dose often 115 µM), hits mostly inhibitors; 1% of 390,000 active; AID 588590, 2011
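Pol iota at 10 nM preincubated 15 min with compounds at room temperature; reaction started with fluorescent substrate, 50 nM final. Fluorescence read kinetically at 0 and 10 min; buffer-only wells as negative control.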
PGK validate: qHTS for inhibitors of Phosphogylcerate Kinase: Hit Validation Screen | shares compounds with Pol kappa inh-1 | TbPGK coupled GAPDH assay, Kinase-Glo luminescence | Potency, µM (doses to about 57.5 µM), actives largely listed as inhibitors | 79% of 500 active; further: nearly all actives have a fitted effect of over 65% in size
Pol iota confirm: qHTS for Inhibitors of Polymerase Iota: Confirmatory Assay for Cherry-picked Compounds; shares compounds with Pol kappa inh-1; Pol iota primer extension, TAMRA/BHQ fluorescence; Potency, µM, hits mostly inhibitors; 77% of 1,500 active
GALK inh confirm: Confirmation Assay for Inhibitors of Human Galactokinase (GALK); shares compounds with Pol eta inh-1; purified GALK, Kinase-Glo ATP depletion luminescence; Potency, µM (top dose mostly 115 µM), most hits filed as inhibitors; 70% of 150 active; AID 2015, 2009
GALK redox cs: Confirmatory Assay for Inhibitors of Human Galactokinase (GALK): Phenol-HRP redox assay counterscreen; 40% of 150 active; Potency, µM (series often up to 115 µM), actives largely listed as inhibitors; shares compounds with Pol eta inh-1; Phenol red-HRP H2O2 redox cycling, absorbance 600 nm; AID 2035, 2009
HEK293 viability: Secondary Assay for Inhibitors of Human Galactokinase (GALK): HEK-293 Cell Viability Assay. shares compounds with Pol eta inh-1. HEK-293 viability, ATP luminescence (CellTiter-Glo), 24/48 h. Potency, µM (doses to about 46.1 µM), usual class: inhibitors. 10% of 170 active
Pol kappa inh-2: qHTS for Inhibitors of Polymerase Kappa: Confirmatory Assay for Cherry-picked Compounds; 76% of 920 active; purified Pol-kappa, fluorescent strand-displacement substrate; shares compounds with Pol eta inh-1; Potency, µM, actives largely listed as inhibitors
Pol eta inh-2: qHTS for Inhibitors of Polymerase Eta: Confirmatory Assay for Cherry-picked Compounds; shares compounds with Pol eta inh-1; Pol eta primer extension, TAMRA/BHQ fluorescence, 10 min; Potency, µM, actives largely listed as inhibitors; 64% of 2,600 active; AID 720502, 2013
Hits are given with their value; n = inactive; u = inconclusive; x = not tested or not shown; [ ] = another dose, or the depositor's remark. The call rests on the fitted dose curve; in most records, active means well fitted curve in the direction sought with a large enough effect; inconclusive means small, poorly fitted or top-dose-only effect, or another doubt; inactive means no such curve, though single readings can be large; an effect the other way counts as inactive or inconclusive.

SMILES	WRN inhibitor	Pol kappa inh-1	Pol eta inh-1	FEN1 inhibitor	Pol beta inh	POLI inh	Pol iota confirm	Pol eta inh-2	others
CN(C)c1ncc2nc(-c3ccc(Cl)cc3)c(=O)n(Cc3cccs3)c2n1	x	n	x	x	x	x	x	x
O=C(CSc1nc(-c2cccc(Cl)c2)nc2cc(=O)[nH]n12)Nc1ccccc1	x	n	50µM	n	20µM	u	60	85
Nc1c(C(=O)N/N=C/c2ccc(Cl)cc2)cnn1-c1ccccc1	n	n	n	n	n	n	x	x
COc1ccc(OC)c(NC(=O)CSC2=C(C#N)C(c3ccco3)C3=C(CCCC3=O)N2)c1 (configuration not stated)	n	n	n	n	n	n	x	x
O=C(Nc1ccc(O)cc1)c1ccc2c(c1)C(=O)N(Cc1ccco1)C2=O	u	n	14µM	n	n	u	x	67
Cc1sc2nc(SCC(=O)Nc3ccc(Cl)c(C(=O)O)c3)[nH]c(=O)c2c1C	n	n	n	n	x	n	x	x
COc1cccc(NC(=O)CN(C)C(=O)c2cc(-c3ccco3)nc3ccccc23)c1	n[11.6 µM]	u	u	n	x	35µM	38	30
NC(=O)C1CCN(C2=C(NS(=O)(=O)c3ccccc3)C(=O)c3ccccc3C2=O)CC1	n	n	n	n	n	n	x	x
COc1ccc(/C=N\NC(=O)c2c(C)nc3ccc(Br)cn23)cc1	n	n	u	n	u	u	u	x
O=S(=O)(c1ccccc1)c1cc(O)ccc1O	n	n	n	n	u	n	x	x
O=C(O)c1cc(S(=O)(=O)O)cc(Nc2c3ccccc3nc3ccccc23)c1O	n[11.6 µM]	u	22µM	n	n	u	x	30	Pol kappa inh-2=17
Nc1ccc(S(=O)(=O)Nc2nccs2)cc1N=Nc1ccccc1[N+](=O)[O-]	25.1µM	28.2µM	3.16µM	50.1µM	x	7.08µM	75.2	19	Pol kappa inh-2=u
COc1ccc(N2Cc3cccc(C(=O)Nc4cccc(F)c4)c3C2=O)cc1	x	u	x	n	14µM	79µM	38	76	Pol kappa inh-2=12
O=C(N/N=C/c1ccc(Cl)c([N+](=O)[O-])c1)c1ccc2c(c1)OCCO2	u	n	u	u	x	n	75	x
Cc1ccc(-c2nn3c(-c4ccccc4C)nnc3c3ccccc23)cc1	x	n	n	n	u	n	x	x
COc1ccc2c(c1)c(=O)oc1cc(O)ccc12	n	n	n	n	n	n	x	x
NC1=NC(=O)/C(=C\c2ccco2)S1	50µM	40µM	18µM	50µM	u	u	17	27	Pol kappa inh-2=12
CN(C)S(=O)(=O)c1cc(NC(=O)COC(=O)/C=C/c2ccco2)ccc1Cl	u	31.6µM	25.1µM	u	u	u	x	67.5	PGK validate=n
CC(=O)Nc1ccc(S(=O)(=O)N(C)CC(=O)OCC(=O)N2CCN(C(=O)c3ccco3)CC2)cc1	n[11.6 µM]	u	28µM	n	x	40µM	u	76
COc1ccc(N2Cc3cccc(C(=O)N4CCN(C(=O)c5ccco5)CC4)c3C2=O)cc1	50µM	u	5.6µM	n	10µM	u	38	60	Pol kappa inh-2=42
C=CCNC(=O)c1ccc(Cn2c(=S)[nH]c3cc4c(cc3c2=O)OCO4)cc1	u	79µM	u	u	n	20µM	67	x	Pol kappa inh-2=47
O=C1C=CC(n2cc(F)c(=O)[nH]c2=O)O1 (configuration not stated)	n	x	20µM	x	x	x	x	u	PGK validate=18.3µM
CCN(C(=O)c1noc2c1COc1ccc(C)cc1-2)c1cccc(C)c1	x	n	n	n	n	n	x	x
Cc1cc(C)n2nc(C(=O)N/N=C/c3ccccc3Cl)nc2n1	n	n	n	n	n	n	x	x
COc1ccc(CN(C(=O)/C=C/c2ccco2)C2CCS(=O)(=O)C2)cc1 (configuration not stated)	n	u	50µM	n	20µM	18µM	53	85
SMILES	WRN inhibitor	Pol kappa inh-1	Pol eta inh-1	FEN1 inhibitor	Pol beta inh	POLI inh	Pol iota confirm	Pol eta inh-2	others
Cc1ccccc1Nc1cc2ccccc2c(=O)[nH]1	u	n	11µM	n	n	u	75	38
N=C1/C(=C\c2ccc(Br)o2)C(=O)N=C2SC(CC(=O)N3CCCCC3)=NN12	u	32µM	22µM	u	u	u	x	85
CC1=C(c2ccc(C)c(C)c2)S(=O)(=O)N=C1N1CCC(C(=O)NC(C)Cc2ccco2)CC1 (configuration not stated)	x	n	n	n	n	u	x	x
Cc1noc(NS(=O)(=O)c2ccc(NC(=O)CSc3nnc4c(n3)[nH]c3ccccc34)cc2)c1C	89.1µM	u	25.1µM	n	u	u	x	23.9
Oc1ccc2ccccc2c1C=NC12CN3CCN(CN(C3)C1)C2	u	n	20µM	n	n	20µM	u	u
CC1(OC(=O)c2ccc(Cl)nc2)C(=O)C=C2C=C3CCCN3C=C2C1=O (configuration not stated)	u	50µM	14µM	u	25µM	u	67	48
O=C(NCCc1ccccc1)c1nccc2ccccc12	n	n	n	n	x	n	x	x
